Measured values published in the supplement of paper PMC6555819.

How the values were obtained:
Assay in all cases: PBM binding z-score (relative to random genomic background probes); higher = stronger binding; sequences stand for … in GC…GCGATTGACAGCGTAGAATGAAGG
[1] = test system: FXR:RXRa (NR concentration 270 nM, RXRa partner concentration 90 nM)
How it was run: (§1)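 Binding z-scores take random background probes as their reference. They come from custom Agilent 4×180K protein-binding microarrays incubated 1 h with ligand-free nuclear receptor dimers, with antibodies against each partner (one per run) detecting binding. Scanned fluorescence was regression-normalized.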

[2] = test system: LXRa:RXRa (NR concentration 270 nM, RXRa partner concentration 90 nM)
How it was run: as §1

[3] = test system: LXRa homodimer (NR concentration 270 nM)
How it was run: as §1

[4] = test system: LXRb:RXRa (NR concentration 270 nM, RXRa partner concentration 90 nM)
How it was run: as §1

[5] = test system: LXRb homodimer (NR concentration 270 nM)
How it was run: as §1

[6] = test system: PPARa:RXRa (NR concentration 270 nM, RXRa partner concentration 90 nM)
How it was run: as §1

[7] = test system: PPARg:RXRa (NR concentration 180 nM, RXRa partner concentration 90 nM)
How it was run: as §1

[8] = test system: PPARg:RXRa 270nM:90nM, anti-RXR (NR concentration 270 nM, RXRa partner concentration 90 nM)
How it was run: as §1

[9] = test system: PPARg:RXRa 30nM:10nM, anti-RXR (NR concentration 30 nM, RXRa partner concentration 10 nM)
How it was run: as §1

[10] = test system: PPARg:RXRa 90nM:30nM, anti-RXR (NR concentration 90 nM, RXRa partner concentration 30 nM)
How it was run: as §1

| Sequence | PBM binding z-score [1] | PBM binding z-score [2] | PBM binding z-score [3] | PBM binding z-score [4] | PBM binding z-score [5] | PBM binding z-score [6] | PBM binding z-score [7] | PBM binding z-score [8] | PBM binding z-score [9] | PBM binding z-score [10] |
| --- | --- | --- | --- | --- | --- | --- | --- | --- | --- | --- |
| GGAACGAGGGCAAGTCGATAGCAGAGTTTGATGG | 0.383 | 0.00226 | -0.566 | -0.0585 | -0.781 | 1.48 | 0.928 | 0.703 | -0.275 | 0.116 |
| CAGCCTAGGTCAGGGCCAGCATAGGAGGAACGTT | 1.52 | 0.758 | -0.392 | 0.314 | -1.18 | 1.98 | 0.816 | 1.02 | -0.543 | 0.19 |
| TCACGGAGGACACGAAAGGTCAGAGCTCGACATC | 3.04 | 4.14 | 3.14 | 3.07 | -0.784 | 3.5 | 1.48 | 2.62 | 2.28 | 2.43 |
| CCTATTAGATGACCATAAGGGCAACCGAAGCTCG | 0.824 | 0.35 | 0.303 | 0.273 | 0.565 | 0.419 | 0.753 | 0.324 | 0.147 | 0.0156 |
| AGAATGAGGTTATATGTAGATCAGGGAAGAAAGT | 2.11 | 1.96 | 0.495 | 1.82 | 0.548 | 3.26 | 2.33 | 2.5 | 0.823 | 1.87 |
| CCTACTGGGCCGAAAAGGTCATTGATGCCGATAA | 3.42 | 4.38 | 2.91 | 3.93 | 0.134 | 4.47 | 1.7 | 3.34 | 0.611 | 2.39 |
| CCGCCTGGGGCAAGGTTACCATAACGCACAGCCA | 0.284 | 0.783 | -0.315 | 0.56 | -1.07 | 1.21 | 0.654 | 0.637 | -0.339 | 0.253 |
| TAGCCTAGGTCATTCAGGGGCCTGTATAGAAAGC | 4.5 | 3.47 | 0.422 | 2.66 | 0.91 | 3.5 | 2.01 | 2.08 | 0.363 | 1.19 |
| CGTCCAACGTCAATGCTAGGTCAGTGAAAGCATT | -0.119 | 0.271 | 0.545 | 0.323 | -0.372 | 0.371 | -0.0757 | -0.424 | -0.443 | -0.334 |
| TCATATAGGTACATGCTAGGTGAAAGTCCGATCT | 0.846 | 1.11 | 0.242 | 0.622 | 0.134 | 1.15 | 0.699 | 2.04 | 3.56 | 2.99 |
| CCTCGGAGGACAACAGGAGGTAAGAGCTGCCAGA | 0.127 | -0.463 | -0.208 | -0.701 | -0.983 | -0.345 | 0.154 | -0.624 | -0.764 | -0.831 |
| AGTCAAAGTTCATCTAAGTAACGTAAGATATGCT | 6.46 | 5.91 | 4.97 | 3.59 | 1.65 | 4.76 | 6.53 | 6.27 | 3.47 | 5.55 |
| CGTCAAAGATCAACTAAGGTAACGTAAAGCACGC | 1.52 | 0.952 | 0.0696 | 0.635 | -0.0274 | 1.19 | 0.897 | 0.957 | 0.274 | 0.711 |
| GTACCAAGATGAATAGGTCGTTGATGAGTAGGCG | -0.271 | -0.137 | -0.17 | -0.161 | -0.482 | 0.287 | 0.526 | -0.163 | -0.282 | -0.197 |
| ATCGAAAGGGCGAGGTGAGTATAGAGAAAGGGAA | 0.707 | 0.563 | -0.0358 | 0.463 | 0.173 | 1.38 | 0.612 | 0.445 | 0.457 | 0.394 |
| TCATATCGGTAAAAGGTGAAAGTCGGTGTGGTAA | 1.65 | 1.77 | 0.323 | 1.52 | 0.181 | 4.23 | 6.69 | 6.91 | 6.64 | 7.74 |
| TCTGCTAGGTTAGTTGGTCAGCTAACGAGCTGCC | -0.522 | -0.402 | -0.882 | -0.708 | -0.0822 | 0.052 | -0.648 | 0.707 | 0.944 | 0.973 |
| TCTATTAGTCGAAGGGCAACCGACGAGTCCGTTT | 0.678 | 0.643 | 0.0615 | 0.638 | 0.475 | 0.751 | 0.274 | 2.2 | 3.57 | 2.77 |
| CCAACTAGGTCAGAACAGGACAGTGAAGGATGAT | 1.3 | 1.41 | 0.28 | 0.911 | 0.446 | 2.61 | 4.46 | 3.56 | 1.37 | 2.8 |
| GCTAGTTGATCAGTAAAAGGTCACACACCGGTCG | 3.16 | 4.73 | 4.21 | 3.98 | 0.478 | 4.53 | 2.11 | 4.16 | 1.58 | 3.46 |
| CCTTACGGGTCAAGGTTATAGCGCGGGTGGTACG | 5.55 | 3.66 | 0.129 | 2.75 | 0.134 | 5.04 | 4.54 | 4.41 | 1.73 | 3.35 |
| CCTAGATGGTCAAGGTCACACACGCTATAGGTAC | 4.6 | 3.62 | 2.05 | 3.69 | 0.665 | 4.2 | 3.13 | 3.56 | 1.34 | 2.46 |
| TCGAGTAGGTTAGGGGCCTTCAGAATGGCGTCGA | -0.193 | -0.323 | -0.797 | -0.221 | -0.986 | 0.54 | 0.638 | 2.19 | 0.926 | 2.03 |
| CCTGCTAGGTCAATGTTCAGCTAAAGCAGCTCGC | 3.04 | 2.39 | -0.0143 | 1.52 | 0.516 | 3 | 2.51 | 3.63 | 0.934 | 2.93 |
